Inconclusive results are not listed. Active and inactive are the calls of the source. Unless noted, the call rests on the fitted dose curve; in most records, active means well fitted curve in the direction sought with a large enough effect; inconclusive means small, poorly fitted or top-dose-only effect, or another doubt; inactive means no such curve, though single readings can be large; an effect the other way counts as inactive or inconclusive.
Legend:
[1] = AP1 Signaling Pathway (AID 357; active means well fitted curve in either direction with a large enough effect, not every such curve was filed as active;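 further: ME-180 reporter cells stimulated with EGF at its EC50 level; on the % scale 0 is the no-effect control and ±100 the full control effect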)
In short: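 Modulation of EGF-driven AP-1 transcription was assessed with a beta-lactamase reporter in ME-180 cells. Compound and EC50 EGF were co-incubated 5 hours at 37 °C before 2.5-hour CCF4 loading at room temperature and dual-emission reading.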

[2] = biological target: Cytochrome P450 1A2 (Homo sapiens) (UniProt P05177); assay: p450-cyp1a2 (AID 410; calls by dose curve; further: potency means the concentration at half of the fitted maximal effect;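 on activity change, negative = inhibition: -100% = full effect of reference inhibitor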)
Cytochrome P450 1A2 (Homo sapiens), sequence (P05177 whole entry, looked up): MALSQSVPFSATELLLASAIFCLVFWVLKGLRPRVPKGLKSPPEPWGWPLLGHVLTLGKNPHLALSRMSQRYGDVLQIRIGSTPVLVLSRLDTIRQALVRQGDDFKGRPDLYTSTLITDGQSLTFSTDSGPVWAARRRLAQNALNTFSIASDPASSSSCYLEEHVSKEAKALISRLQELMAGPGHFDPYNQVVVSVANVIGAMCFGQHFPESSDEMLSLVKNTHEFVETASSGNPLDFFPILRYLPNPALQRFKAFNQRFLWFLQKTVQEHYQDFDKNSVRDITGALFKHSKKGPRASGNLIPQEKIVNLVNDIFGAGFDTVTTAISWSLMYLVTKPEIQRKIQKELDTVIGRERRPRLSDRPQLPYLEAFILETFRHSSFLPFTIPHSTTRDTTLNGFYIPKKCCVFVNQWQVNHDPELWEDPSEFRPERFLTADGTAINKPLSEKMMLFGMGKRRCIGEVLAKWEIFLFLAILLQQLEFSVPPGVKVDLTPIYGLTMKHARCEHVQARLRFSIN
In short: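 20nM CYP1A2, 100uM Luciferin-ME (=Km), 100mM KPO4; cpd 10 min RT; +NADPH regen, 60 min RT; stop/detect 20 min; luminescence. Normalized to furafylline 57 uM = full inhibition.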

[3] = NFAT Signaling Pathway (AID 444; active means well fitted curve in either direction with a large enough effect, not every such curve was filed as active;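 further: carbachol stimulus at about its EC50 of 1 µM final; on the % scale 0 is the no-effect control and ±100 the full control effect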); conditions: Jurkat NFAT-bla M1, carbachol, beta-lactamase ratio, 5 h; at 17.2 µM (top of the series)
In short: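 Read-out: CCF4 FRET ratio (460 nm/530 nm) after 1 h RT dye loading, used for %activity and AC50 from titration series. Cells: Jurkat NFAT-β-lactamase/M1 line, treated with compound plus 1 uM carbachol for 5 h, 37 °C.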

[4] = Stat Signaling Pathway (AID 446; active means well fitted curve in either direction with a large enough effect, not every such curve was filed as active;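 further: ME-180 cervical cancer cells given 40 pM IL-6 alongside compound; SIE-controlled beta-lactamase reporter measured as 460/530 nm FRET emission ratio; on the % scale 0 is the no-effect control and ±100 the full control effect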)
In short: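 Overnight-plated ME-180 cells bearing a STAT Inducible Element beta-lactamase reporter; 5 h co-exposure to compound and 40 pM IL-6; values normalized to 300 pM IL-6 and 125 nM JAK inhibitor controls.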

[5] = biological target: Glucocorticoid receptor (Homo sapiens) (UniProt P04150); assay: GR-GFP Redistribution (AID 450;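 active means compounds whose dose series gives a full or clear partial fitted curve of increased nuclear translocation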; further: potency means the concentration at half of the fitted maximal effect); conditions: U2OS GR-GFP nuclear translocation, laser cytometry, 2 h
Glucocorticoid receptor (Homo sapiens), sequence (P04150 whole entry, looked up, the tested form may be a part): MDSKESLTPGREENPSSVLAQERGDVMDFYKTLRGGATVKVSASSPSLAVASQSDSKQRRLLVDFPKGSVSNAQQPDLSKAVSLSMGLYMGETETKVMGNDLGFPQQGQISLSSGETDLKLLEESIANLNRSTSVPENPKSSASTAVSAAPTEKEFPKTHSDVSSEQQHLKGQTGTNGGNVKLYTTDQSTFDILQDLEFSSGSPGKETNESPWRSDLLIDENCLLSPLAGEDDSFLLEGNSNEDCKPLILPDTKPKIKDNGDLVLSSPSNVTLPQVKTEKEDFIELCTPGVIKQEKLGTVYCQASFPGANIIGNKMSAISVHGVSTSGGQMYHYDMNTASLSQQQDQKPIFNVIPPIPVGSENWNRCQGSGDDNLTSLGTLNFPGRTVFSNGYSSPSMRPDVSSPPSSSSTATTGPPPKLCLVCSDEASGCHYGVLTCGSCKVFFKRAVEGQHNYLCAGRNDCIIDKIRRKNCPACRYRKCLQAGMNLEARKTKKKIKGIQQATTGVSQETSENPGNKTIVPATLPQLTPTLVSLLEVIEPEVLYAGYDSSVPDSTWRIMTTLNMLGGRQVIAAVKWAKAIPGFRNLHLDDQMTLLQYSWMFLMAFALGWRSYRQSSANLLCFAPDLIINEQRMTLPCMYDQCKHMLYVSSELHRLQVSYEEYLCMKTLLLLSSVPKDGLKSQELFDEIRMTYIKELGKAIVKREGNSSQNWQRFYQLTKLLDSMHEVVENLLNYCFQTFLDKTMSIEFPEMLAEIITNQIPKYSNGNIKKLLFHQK

[6] = biological target: Glucocorticoid receptor (Homo sapiens) (UniProt P04150); assay: GR-EFC Redistribution (AID 451; calls by dose curve; further: potency means the concentration at half of the fitted maximal effect); conditions: CHO-K1 GR-EFC translocation, beta-gal luminescence, 2 h
In short: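 Translocation of GR-ED fusion to nuclear EA restores b-gal, read by luminescence after 1 h room-temperature detection. Engineered CHO-K1 biosensor cells, 1,000/well, exposed 2 h at 37 C to titrations up to 46 uM final.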

[7] = biological target: Mitogen-activated protein kinase 10 (Mus musculus) (UniProt Q61831); assay: JNK3 AlphaScreen Assay (AID 530; active means well fitted curve in either direction with a large enough effect, not every such curve was filed as active;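 further: kinase came from lysate of stimulated human HepG2 cells; signal reports phosphorylation of biotinylated GST-cJun 1-79 at Ser73 with 10 µM ATP; on the % scale 0 is the no-effect control and ±100 the full control effect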)
In short: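 Kinase buffer: 20 mM Tris-HCl pH 7.6, 10 mM MgCl2, 1 mM DTT, 0.1 mM Na3VO4, 0.01% Tween-20; ATP 10 uM. Substrate biotin-GST-cJun(1-79), enzyme from activated HepG2 lysates. Detection by Ser73 phospho-antibody AlphaScreen.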

[8] = biological target: 3',5'-cyclic-AMP phosphodiesterase 4B (Homo sapiens) (UniProt Q07343); assay: qHTS Assay for Inhibitors of PDE-IV (AID 607; active means well fitted activation curve with a large enough effect in the main read-out, with a control signal flat, not every such curve was filed as active; further: % of control where 0% means no effect)
3',5'-cyclic-AMP phosphodiesterase 4B (Homo sapiens), sequence (Q07343 whole entry, looked up): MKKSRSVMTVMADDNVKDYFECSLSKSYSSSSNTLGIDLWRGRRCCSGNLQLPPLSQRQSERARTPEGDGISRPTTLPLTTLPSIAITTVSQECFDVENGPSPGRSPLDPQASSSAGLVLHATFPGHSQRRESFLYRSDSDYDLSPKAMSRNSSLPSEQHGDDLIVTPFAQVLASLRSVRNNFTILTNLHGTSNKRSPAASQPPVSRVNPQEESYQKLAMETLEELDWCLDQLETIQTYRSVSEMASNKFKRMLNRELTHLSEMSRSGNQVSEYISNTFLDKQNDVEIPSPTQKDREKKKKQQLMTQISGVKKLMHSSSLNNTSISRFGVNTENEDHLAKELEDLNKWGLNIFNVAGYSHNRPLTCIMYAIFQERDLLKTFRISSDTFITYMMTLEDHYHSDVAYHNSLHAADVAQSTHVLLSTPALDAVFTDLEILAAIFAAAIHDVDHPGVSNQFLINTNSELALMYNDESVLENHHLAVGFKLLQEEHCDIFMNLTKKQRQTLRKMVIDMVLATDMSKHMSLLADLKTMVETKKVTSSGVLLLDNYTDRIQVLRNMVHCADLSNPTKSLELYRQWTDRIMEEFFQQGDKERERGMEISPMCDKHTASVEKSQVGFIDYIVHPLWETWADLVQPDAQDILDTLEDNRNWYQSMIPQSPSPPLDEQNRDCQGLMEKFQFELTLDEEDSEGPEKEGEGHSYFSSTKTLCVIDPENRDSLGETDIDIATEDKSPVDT
In short: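 Live HEK293 cells with a modified cyclic nucleotide-gated (CNG) channel report intracellular cAMP via membrane-potential dye fluorescence (ex 535/em 590 nm). Endogenous PDE-IV was targeted. Compounds were tested at up to 22.9 uM final; RO 20-1724 100 uM served as control.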

[9] = qHTS Assay for Lipid Storage Modulators (AID 1519; calls by dose curve); conditions: Drosophila S3 cells, BODIPY lipid droplet/cell ratio, laser cytometry, cells loaded with oleic acid; for activity change, negative = inhibition: at 25.7 µM (top of the series)
In short: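 Cells seeded at 5,000 per well were treated with compounds over a concentration series and loaded with oleic acid (400 uM, as added). Lipid droplet fluorescence (488 nm excitation, 500-530 nm channel) was read by laser-scanning cytometry and normalized to 20 uM Triacsin C.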

[10] = biological target: ATP-dependent 6-phosphofructokinase (Trypanosoma brucei brucei) (UniProt O15648); assay: qHTS Assay to Find Inhibitors of T. brucei phosphofructokinase: hit validation (AID 492961)
ATP-dependent 6-phosphofructokinase (Trypanosoma brucei brucei), sequence (O15648 whole entry, looked up): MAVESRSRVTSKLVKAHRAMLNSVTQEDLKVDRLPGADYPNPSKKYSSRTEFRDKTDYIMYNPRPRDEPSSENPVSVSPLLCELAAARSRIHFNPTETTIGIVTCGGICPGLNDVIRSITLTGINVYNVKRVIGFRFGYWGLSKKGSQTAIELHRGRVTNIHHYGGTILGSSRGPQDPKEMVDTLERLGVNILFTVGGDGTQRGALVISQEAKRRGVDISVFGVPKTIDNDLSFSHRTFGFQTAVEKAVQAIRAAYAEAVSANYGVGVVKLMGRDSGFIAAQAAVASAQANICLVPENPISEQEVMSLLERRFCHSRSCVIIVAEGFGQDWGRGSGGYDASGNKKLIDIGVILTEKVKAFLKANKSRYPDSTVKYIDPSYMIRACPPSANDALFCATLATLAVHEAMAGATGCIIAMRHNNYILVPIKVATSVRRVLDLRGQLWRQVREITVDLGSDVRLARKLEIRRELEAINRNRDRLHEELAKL
In short: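 ADP-Glo luminescence read-out of ADP formed by 1.25 nM PFK from 0.1 mM ATP and 0.5 mM F6P (TEA pH 8.0, 45 min, RT). Compounds titrated; activity normalized to no-enzyme and full-enzyme controls.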

[11] = biological target: Ubiquitin carboxyl-terminal hydrolase 1 (Homo sapiens) (UniProt O94782); assay: Inhibitors of USP1/UAF1: Pilot qHTS (AID 504865);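 further: rhodamine fluorescence freed from ubiquitin-rhodamine substrate followed over time; top concentration of the series differs between compounds; on the % scale 0 is the no-effect control and ±100 the full control effect; nearly all actives have a fitted effect of over 35% in size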
Ubiquitin carboxyl-terminal hydrolase 1 (Homo sapiens), sequence (O94782 whole entry, looked up): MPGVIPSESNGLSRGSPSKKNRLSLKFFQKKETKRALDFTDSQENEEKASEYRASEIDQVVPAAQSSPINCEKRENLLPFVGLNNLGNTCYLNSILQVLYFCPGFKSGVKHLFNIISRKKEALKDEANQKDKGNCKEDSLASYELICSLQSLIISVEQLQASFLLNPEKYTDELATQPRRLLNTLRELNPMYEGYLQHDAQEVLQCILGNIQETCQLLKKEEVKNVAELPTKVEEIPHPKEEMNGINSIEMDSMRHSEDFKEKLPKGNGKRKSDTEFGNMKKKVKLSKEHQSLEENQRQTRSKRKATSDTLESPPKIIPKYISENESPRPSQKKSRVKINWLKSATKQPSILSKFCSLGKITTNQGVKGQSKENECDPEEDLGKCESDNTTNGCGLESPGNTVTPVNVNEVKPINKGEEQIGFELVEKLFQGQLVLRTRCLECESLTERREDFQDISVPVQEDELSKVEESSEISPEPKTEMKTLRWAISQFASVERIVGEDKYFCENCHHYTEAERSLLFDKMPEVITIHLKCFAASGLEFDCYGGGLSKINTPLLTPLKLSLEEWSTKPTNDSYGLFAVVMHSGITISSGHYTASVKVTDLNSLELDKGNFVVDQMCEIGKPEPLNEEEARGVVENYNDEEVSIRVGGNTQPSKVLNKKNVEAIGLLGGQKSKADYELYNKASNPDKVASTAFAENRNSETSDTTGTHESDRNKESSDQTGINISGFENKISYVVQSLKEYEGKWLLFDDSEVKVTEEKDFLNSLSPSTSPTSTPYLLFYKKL
In short: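 USP1/UAF1 complex at 1 nM preincubated 15 min at room temperature with compound, then Ub-Rho substrate added at 150 nM final. Fluorescence (480/540 nm) read kinetically in 50 mM HEPES pH 7.8, 0.5 mM EDTA, 1 mM TCEP, 0.1 mg/ml BSA, 0.01% Tween-20.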

[12] = biological target: Luciferin 4-monooxygenase (Photinus pyralis) (UniProt P08659); assay: Biochemical firefly luciferase enzyme assay for NPC (AID 624030);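 further: purified P. pyralis luciferase at 10 nM with luciferin and ATP substrate; 0% = DMSO and -100% = full luciferase inhibition by PTC124 control; nearly all actives have a fitted effect of over 70% in size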
Luciferin 4-monooxygenase (Photinus pyralis), sequence (P08659 whole entry, looked up): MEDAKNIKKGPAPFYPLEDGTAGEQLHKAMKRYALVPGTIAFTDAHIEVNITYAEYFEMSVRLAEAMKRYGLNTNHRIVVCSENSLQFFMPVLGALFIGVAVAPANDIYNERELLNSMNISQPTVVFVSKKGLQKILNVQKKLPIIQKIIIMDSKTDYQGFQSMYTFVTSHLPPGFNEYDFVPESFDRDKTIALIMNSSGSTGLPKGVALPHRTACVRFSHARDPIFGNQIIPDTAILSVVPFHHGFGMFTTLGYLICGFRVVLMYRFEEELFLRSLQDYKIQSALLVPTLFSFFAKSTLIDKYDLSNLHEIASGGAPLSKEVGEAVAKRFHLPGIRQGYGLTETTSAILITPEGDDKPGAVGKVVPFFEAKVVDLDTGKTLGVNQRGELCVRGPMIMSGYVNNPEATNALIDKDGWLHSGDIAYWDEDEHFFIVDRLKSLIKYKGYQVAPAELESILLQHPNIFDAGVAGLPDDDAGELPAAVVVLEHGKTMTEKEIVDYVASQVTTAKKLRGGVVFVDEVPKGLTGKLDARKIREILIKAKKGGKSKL
In short: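 Direct inhibition of firefly luciferase enzyme (10 nM final, 50 mM Tris Acetate) assessed by luminescence within 5 minutes. Percent activity scaled between DMSO and PTC124 positive control, with concentration-effect curves classified by fit quality and response.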

[13] = qHTS profiling for inhibitors of Plasmodium falciparum proliferation (AID 504749);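 further: 0% = DMSO vehicle and full inhibition = artemisinin control; nearly all actives have a fitted effect of over 60% in size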; conditions: P. falciparum in erythrocytes, SYBR Green DNA, 72 h, at 12.8 µM (top of the series)
In short: (§1)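 In a 72 h erythrocytic culture (37 C, humidified, 5% CO2) at 2.5% hematocrit and 0.3% starting parasitemia, compounds were tested; SYBR Green I in detergent lysis buffer stained parasite DNA overnight.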

C2A = assay: as above; conditions: P. falciparum in erythrocytes, SYBR Green DNA, 72 h; series mostly up to 28.7 µM
In short: as §1

CP185 = assay: as above; conditions: P. falciparum in erythrocytes, SYBR Green DNA, 72 h; series mostly up to 28.7 µM
In short: as §1

FAB9 = assay: as above; conditions: P. falciparum in erythrocytes, SYBR Green DNA, 72 h; series mostly up to 28.7 µM
In short: as §1

[14] = biological target: Cytochrome P450 3A4 (Homo sapiens) (UniProt P08684); assay: qHTS Assay for Inhibitors and Substrates of Cytochrome P450 3A4 (AID 884); further: on the % scale 0 is the no-effect control and ±100 the full control effect; nearly all actives have a fitted effect of over 50% in size
Cytochrome P450 3A4 (Homo sapiens), sequence (P08684 whole entry, looked up): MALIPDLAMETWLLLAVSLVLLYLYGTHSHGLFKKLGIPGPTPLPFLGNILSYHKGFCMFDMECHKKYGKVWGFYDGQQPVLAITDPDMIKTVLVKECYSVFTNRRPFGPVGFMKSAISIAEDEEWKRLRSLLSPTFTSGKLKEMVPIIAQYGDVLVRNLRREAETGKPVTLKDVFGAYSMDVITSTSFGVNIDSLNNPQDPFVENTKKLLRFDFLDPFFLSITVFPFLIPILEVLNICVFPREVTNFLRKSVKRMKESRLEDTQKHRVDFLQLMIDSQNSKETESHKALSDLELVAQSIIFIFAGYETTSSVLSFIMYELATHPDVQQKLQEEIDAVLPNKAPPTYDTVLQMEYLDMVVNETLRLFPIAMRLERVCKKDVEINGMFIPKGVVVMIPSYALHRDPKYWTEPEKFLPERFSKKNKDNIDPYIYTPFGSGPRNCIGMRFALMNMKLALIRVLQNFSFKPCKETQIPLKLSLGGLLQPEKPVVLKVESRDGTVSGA
In short: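 Luminescent readout of luciferin produced by CYP3A4 (20 nM) dealkylation of Luciferin-PPXE, 25 uM (its KM). NADPH-driven reaction ran 60 min at RT after 10 min compound preincubation; data scaled to 57 uM ketoconazole as 100% inhibition.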

[15] = biological target: Cytochrome P450 3A4 (Homo sapiens) (UniProt P08684); assay: qHTS Assay for Activators of Cytochrome P450 3A4 (AID 885); further: potency means the concentration at half of the fitted maximal effect; nearly all actives have a fitted effect of over 65% in size
In short: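 Using 20nM recombinant human CYP3A4 in potassium phosphate (200mM), substrate Luciferin-PPXE at 25uM, luminescent luciferin detection followed a 60-min RT NADPH reaction; data scaled to 57 uM ketoconazole.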

[16] = measured here: cell count channel max response
[17] = measured here: lipid channel max response

C[C@@]12CC[C@H]3[C@@H](CC[C@@H]4C[C@H]5S[C@H]5C[C@]43C)[C@H]1CC[C@H]2O
active: Potency [2] 0.0251 µM
inactive: outcome [1] | activity change, negative = inhibition [3] -8.3% | outcome [4] | Potency [5] > 20.6 µM | Potency [6] > 20.6 µM | outcome [7] | Potency [8] | activity change, negative = inhibition [9] -4.67% | Potency [10] | Potency [11] | Potency [12] | activity, negative = inhibition ([13]; parasite line A) 2.41% | activity, negative = inhibition ([13]; parasite line B) 1.96% | Potency (C2A) | Potency (CP185) | Potency (FAB9)
-19.3%: max response [9, 16]
-23.9%: max response [9, 17]

C[C@H](N)[C@@H](O)c1ccccc1
17%: max response [9, 16]
inactive: outcome [1] | Potency [2] | activity change, negative = inhibition [3] 10.1% | outcome [4] | Potency [5] > 20.6 µM | Potency [6] > 20.6 µM | outcome [7] | Potency [8] | activity change, negative = inhibition [9] 1.99% | Potency [10] | Potency [11] | Potency [12] | activity, negative = inhibition ([13]; parasite line A) -2.43% | activity, negative = inhibition ([13]; parasite line B) 9.04% | Potency (C2A) | Potency (CP185) | Potency (FAB9)
20.5%: max response [9, 17]

C[C@@]12CC(=O)[C@H]3[C@@H](CCC4=CC(=O)CC[C@]43C)[C@H]1CCC2=O
inactive: outcome [1] | Potency [2] | activity change, negative = inhibition [3] 2.56% | outcome [4] | Potency [5] > 20.6 µM | Potency [6] > 20.6 µM | outcome [7] | activity change, negative = inhibition [9] -2.03% | Potency [11]
-10.7%: max response [9, 16]
-12.2%: max response [9, 17]

CC(=O)O[C@H]1CC[C@@]2(C)C(=CC[C@@H]3[C@H]2CC[C@]2(C)C(=O)CC[C@H]32)C1
inactive: outcome [1] | Potency [2] | activity change, negative = inhibition [3] -13.7% | outcome [4] | Potency [5] > 20.6 µM | Potency [6] > 20.6 µM | outcome [7] | Potency [8] | Potency [14] | activity change, negative = inhibition [9] -0.861% | Potency [10] | Potency [12] | activity, negative = inhibition ([13]; parasite line A) 8.47% | activity, negative = inhibition ([13]; parasite line B) 10.9% | Potency (C2A) | Potency (CP185) | Potency (FAB9)
-9.47%: max response [9, 16]
active: Potency [15] 12.6 µM
-12.6%: max response [9, 17]

C[C@H]1CN(C2CCC(C#N)(c3ccc(F)cc3)CC2)CC[C@@]1(C(=O)O)c1ccccc1 (stereo partly specified)
-19.6%: max response [9, 16]
-20.8%: max response [9, 17]
inactive: outcome [1] | Potency [2] | activity change, negative = inhibition [3] -14% | outcome [4] | Potency [5] > 20.6 µM | Potency [6] > 20.6 µM | outcome [7] | activity change, negative = inhibition [9] -3.1% | Potency [10] | Potency [12] | activity, negative = inhibition ([13]; parasite line A) 1.54% | activity, negative = inhibition ([13]; parasite line B) 12.6% | Potency (C2A) | Potency (CP185) | Potency (FAB9)
